# Laboratory results: publication PMC7826789 (International Journal of Molecular Sciences, 2021)
# How the values were obtained:
# Details in all cases: Compound Concentration (nM):1000
# CAMK2G = system: CAMK2G
# CAMK4 = system: CAMK4
# CAMKK1 = system: CAMKK1
# CAMKK2 = system: CAMKK2
# CASK = system: CASK
# CDC2L1 = system: T1, CDC2L1
# T1 construct: gene CDK11B
# CDC2L2 = system: CDC2L2
# CDC2L5 = system: T2, CDC2L5
# T2 construct: gene CDK13
# CDK11 = system: T3, CDK11
# T3 construct: gene CDK19
# CDK2 = system: CDK2
# CDK3 = system: CDK3
# CDK4-cyclinD1 = system: CDK4-cyclinD1
# CDK4-cyclinD3 = system: CDK4-cyclinD3
# CDK4 = system: CDK4
# CDK5 = system: CDK5
# CDK7 = system: CDK7
# CDK8 = system: CDK8
# CDK9 = system: CDK9
# CDKL1 = system: CDKL1
# CDKL2 = system: CDKL2
# 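Also: KINOMEscan scanMAX binding as percent activity remaining versus control; lower means stronger binding.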
SMILES,Percent Control (CAMK2G) [%],Percent Control (CAMK4) [%],Percent Control (CAMKK1) [%],Percent Control (CAMKK2) [%],Percent Control (CASK) [%],Percent Control (CDC2L1) [%],Percent Control (CDC2L2) [%],Percent Control (CDC2L5) [%],Percent Control (CDK11) [%],Percent Control (CDK2) [%],Percent Control (CDK3) [%],Percent Control (CDK4-cyclinD1) [%],Percent Control (CDK4-cyclinD3) [%],Percent Control (CDK4) [%],Percent Control (CDK5) [%],Percent Control (CDK7) [%],Percent Control (CDK8) [%],Percent Control (CDK9) [%],Percent Control (CDKL1) [%],Percent Control (CDKL2) [%]
NS(=O)(=O)c1ccc(N/N=C2\C(=O)Nc3ccc(-c4cnco4)cc32)cc1 [GW276655],91,100,63,83,84,100,100,56,100,32,47,29,31,94,81,32,100,93,39,49
CN(C)c1cc2c(Nc3ccc4c(cnn4Cc4ccccc4)c3)ncnc2cn1 [GW282974X],82,100,77,73,100,100,100,67,99,79,100,81,84,89,39,82,100,100,75,100
Cl.O=C(O[C@H]1CN[C@H](C#Cc2cc3ncnc(Nc4ccc5c(cnn5Cc5ccccc5)c4)c3s2)C1)N1CCOCC1 [GSK200398A],96,100,87,86,100,87,100,97,92,97,100,68,100,100,100,78,84,87,88,92
Nc1ncnc2occ(-c3ccc(NC(=O)Nc4cc(C(F)(F)F)ccc4F)cc3)c12 [GW770249X],92,100,97,82,95,99,68,1.4,0,38,39,96,100,100,63,4.4,0,70,93,31
CCS(=O)(=O)c1ccc(OC)c(Nc2ncc(-c3cccc(OC)c3)o2)c1 [GW580509X],93,100,97,79,95,100,100,100,100,100,100,93,93,99,100,84,100,100,98,98
C[C@@H](Oc1cc(-n2cnc3ccc(OC4CCN(C)CC4)cc32)sc1C(N)=O)c1ccccc1Cl [GSK579289A],69,100,85,67,11,97,94,79,100,74,90,100,69,94,100,70,100,100,53,100
NS(=O)(=O)c1ccc(N/N=C2\C(=O)Nc3ccc(Cl)cc32)cc1 [GW280670X],100,100,100,100,100,100,100,100,100,83,100,77,100,100,100,100,100,100,96,78
COc1cc2ncn(-c3cc(O[C@H](C)c4ccccc4Cl)c(C(N)=O)s3)c2cc1OC [GSK237701A],88,100,92,43,88,100,97,75,84,,100,81,100,86,100,76,48,100,94,86
COc1ccccc1-c1cc(/C=C2\C(=O)Nc3ncc(Br)cc32)cc(Br)c1O [GW442130X],100,94,100,100,100,100,100,91,62,89,100,88,95,100,99,89,71,97,100,96
COc1cc(N2CCN(C(C)C)CC2)ccc1Nc1nc(Nc2ccc(F)cc2C(=O)NC[C@@H](O)CO)c2cc[nH]c2n1 [GSK1392956A],90,57,79,45,78,100,100,64,91,86,100,85,100,89,100,93,100,100,100,100
